From PubChem
CYP2C19 act: activators of human cytochrome P450 2C19; P33261; recombinant CYP2C19, luciferin-H EGE luminescence; active compounds read high; 0 = fully inhibited enzyme, 1 = untreated enzyme; activation factor at 5 µM; 96,000 tested, under 10 active; AID 1025;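 active = activation factor of at least 2 at 5 µM in the primary screen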
CYP2C9 inh: blocks human cytochrome P450 2C9; CYP2C9 Supersomes, luciferin-H conversion, luminescence; 20% of 96,000 active; inhibition, % at 5 µM;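 active = blocking of liver enzyme CYP2C9 beyond about 50% at 5 µM, limit read from the data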
Target sequence (P11712 whole entry, looked up): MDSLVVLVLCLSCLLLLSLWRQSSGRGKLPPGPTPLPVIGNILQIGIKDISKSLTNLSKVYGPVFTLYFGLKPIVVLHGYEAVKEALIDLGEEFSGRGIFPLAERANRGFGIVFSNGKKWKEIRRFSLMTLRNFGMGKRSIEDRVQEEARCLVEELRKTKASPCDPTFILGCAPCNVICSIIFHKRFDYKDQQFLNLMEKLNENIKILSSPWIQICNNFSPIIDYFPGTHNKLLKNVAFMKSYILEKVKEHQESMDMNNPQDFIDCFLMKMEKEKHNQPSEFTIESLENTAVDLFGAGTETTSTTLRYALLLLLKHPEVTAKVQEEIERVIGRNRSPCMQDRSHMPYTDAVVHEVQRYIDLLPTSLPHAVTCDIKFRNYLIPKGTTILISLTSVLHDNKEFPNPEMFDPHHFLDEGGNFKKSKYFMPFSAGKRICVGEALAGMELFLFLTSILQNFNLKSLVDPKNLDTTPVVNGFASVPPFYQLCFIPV
CYP2C9 activ: CYP2C9 (human) activation; activation factor at 5 µM; 1.4% of 96,000 active; recombinant CYP2C9, luciferin-H conversion, luminescence; active compounds read high; factor 1 = untreated enzyme, 0 = blocked; AID 1024;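 active = activation factor of 2 or more for CYP2C9 at a 5 µM dose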
F-actin modifier: cytoskeleton assembly modification. HUVEC TNFa F-actin phalloidin imaging, high content. inhibition, % at 2 µM. 0.18% of 91,000 active. AID 836;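 active = inhibition above the batch mean plus 3 SD and confirmed as a hit by visual image inspection, cut at about 30% in these data, passing the limit was not always enough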
E-sel TNF inh: blocks E-selectin expression induced by TNF alpha. inhibition, % at 2 µM. 0.71% of 120,000 active. HUVEC TNFa-induced E-selectin immunofluorescence, high content;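 active = inhibition above the batch mean plus 3 SD, and confirmed as a hit on visual image review, cut at about 43% in these data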
CYP2C19 inhib: blocks human cytochrome P450 2C19; P33261; CYP2C19 Supersomes, luciferin-H EGE luminescence, 30 min; inhibition, % at 5 µM; 21% of 96,000 active;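 active = CYP2C19 inhibition above a set limit at 5 µM in the primary screen, cut at about 50% in these data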
Of the large screens only hits and unclear results are named; the others gave an inactive call. A selection: hits, their analogues and other compounds. The true share with any hit is near 22%.

CCc1ccc(-c2cn(-c3nc(C)cc(C)n3)c(=N)o2)cc1	CYP2C19 inhib 59
C/C=C/c1c(F)c(F)c(Oc2ccc(C(=O)O)cc2)c(F)c1F	CYP2C9 inh 81
COC(=O)c1cccnc1-n1c(=O)c2cccnc2n(Cc2cccc(OC)c2)c1=O	CYP2C19 inhib 78 (no result: E-sel TNF inh)
Cc1ccnc(NS(=O)(=O)c2ccc(NS(=O)(=O)c3ccccc3)cc2)n1	none (no result: CYP2C19 act, CYP2C9 inh, CYP2C9 activ, CYP2C19 inhib)
CC1CCN(c2nc(/C=C/c3ccccc3)nc3ccccc23)CC1	none (no result: CYP2C19 act, CYP2C9 inh, CYP2C9 activ, F-actin modifier, CYP2C19 inhib)
COc1cc(OC)cc(C(=O)N[C@@H](CCSC)c2nc3ccccc3[nH]2)c1	none (no result: CYP2C19 act, CYP2C9 inh, CYP2C9 activ, F-actin modifier, CYP2C19 inhib)
CCOC(=O)c1cccc(NC(=O)C2CCN(S(=O)(=O)c3cccs3)CC2)c1	CYP2C9 inh 84, CYP2C19 inhib 88
Cc1ccccc1NC(=O)c1cc(S(=O)(=O)N2CCOCC2)ccc1F	none (no result: F-actin modifier)
Cc1nn(C)cc1C(C(=O)NC1CCCCC1)N(C(=O)Cn1nnc2ccccc21)c1ccc(F)cc1 (configuration not stated)	none (no result: E-sel TNF inh)
O=C(NCc1ccccc1)C12CC3CC(CC(C3)C1)C2	none (no result: F-actin modifier)
Cc1ccc(C(=O)NCCc2ccncc2)cc1	CYP2C19 inhib 51.3
C=CCNC(=O)CN(c1ccc(OC)cc1OC)S(C)(=O)=O	none
C=CCn1c(CCNC(=O)c2ccccc2F)nnc1SCC(=O)Nc1nc2ccccc2s1	CYP2C9 inh 59.1
CCNc1nc(-c2ccc(Cl)cc2)cs1	none (no result: F-actin modifier)
CCOC(=O)N1CCN(C(=O)CSc2nnc(-c3cccc(Cl)c3)o2)CC1	none (no result: F-actin modifier)
CCC1(C)Cc2c(sc3nc4n(c(=O)c23)CCS4)CO1 (configuration not stated)	CYP2C9 inh 51.1, CYP2C19 inhib 63.9
Cc1nn2c(=O)cc(CSc3nc4ccccc4[nH]3)nc2s1	CYP2C19 inhib 58.3 (no result: F-actin modifier, E-sel TNF inh)
CC(C)NC(=O)CSc1nnc(-c2ccncc2)n1-c1ccccc1	CYP2C9 inh 58.5, CYP2C19 inhib 91.8
COc1ccccc1CN(Cc1cc2cc(C)cc(C)c2[nH]c1=O)Cc1nnnn1CC1CCCO1 (configuration not stated)	CYP2C9 inh 56, CYP2C19 inhib 63
O=C(O)c1ccccc1CSc1nc2ccccc2o1	none
COc1ccc(-n2c(Cc3cccn3C)nnc2SCC(=O)NCCc2ccccc2)cc1	CYP2C9 inh 73 (no result: E-sel TNF inh)
CSCc1ccc(C(=O)NCc2ccccc2)cc1	none (no result: CYP2C19 act, CYP2C9 inh, CYP2C9 activ, F-actin modifier, CYP2C19 inhib)
O=C(Nc1ccc2nc(-c3cccs3)[nH]c2c1)c1cccs1	CYP2C9 inh 81, CYP2C19 inhib 57
COc1ccc(C(=O)n2c(SC)nc3cc4c(cc32)OCCO4)cc1	CYP2C9 inh 54
CN(C)C(CNC(=O)c1cccc(S(=O)(=O)N2CC3(C)CC2CC(C)(C)C3)c1)c1ccco1 (configuration not stated)	CYP2C9 inh 73, CYP2C19 inhib 75 (no result: F-actin modifier)
Cc1ccc(N2C(=O)c3oc4ccccc4c(=O)c3C2c2cccc(O)c2)nc1 (configuration not stated)	none (no result: CYP2C19 act, CYP2C9 inh, CYP2C9 activ, E-sel TNF inh, CYP2C19 inhib)
CCn1c(-c2cc(Br)cc(OC)c2O)nc2cc(S(=O)(=O)N(C)C)ccc21	none (no result: E-sel TNF inh)
CCOC(=O)NC(c1cccc(Cl)c1)C1CCCCCC1=O (configuration not stated)	CYP2C9 inh 56, CYP2C19 inhib 97
Nc1ccccc1Oc1ncc(C(F)(F)F)cc1Cl	CYP2C19 inhib 72
COc1ccc(CSCC(=O)Nc2ccccc2SC)cc1	none (no result: CYP2C19 act, CYP2C9 inh, CYP2C9 activ, F-actin modifier, CYP2C19 inhib)
COc1cc(NC(=O)Cc2ccc(Cl)cc2)ccc1NC(=O)c1ccco1	none
COc1ccc(C2N(S(=O)(=O)c3ccccc3)CCN2S(=O)(=O)c2ccc(C)cc2)cc1 (configuration not stated)	CYP2C9 inh 65, CYP2C19 inhib 86 (no result: E-sel TNF inh)
c1coc(-c2nnc3sc(Cc4cccs4)nn23)c1	CYP2C9 inh 55, CYP2C19 inhib 69
Cc1cc(S(=O)(=O)N2CCCCCC2)c(Cl)cc1Cl	CYP2C19 inhib 73.2
CCOC(=O)c1ccc(N2C(=O)C=CC2=O)cc1	none (no result: F-actin modifier)
CCCCCn1c(=N)n(CC(O)COc2ccccc2OC)c2ccccc21 (configuration not stated)	none (no result: E-sel TNF inh)
Cc1cc(C)c2c(N=CN(C)C)c(C(=O)N3CCN(c4ncccn4)CC3)sc2n1	CYP2C9 inh 68.6
O=C(Cc1ccccc1F)Nc1ccc(Cl)nc1	none (no result: CYP2C19 act, CYP2C9 inh, CYP2C9 activ, CYP2C19 inhib)
O=C(COc1ccc2ccc(=O)oc2c1)Nc1ccc2c(c1)OCCO2	none (no result: CYP2C19 act, CYP2C9 inh, CYP2C9 activ, F-actin modifier, CYP2C19 inhib)
CCN(CC)CCNC(=O)Cc1c(C(=O)O)n(C)c2ccccc12	none
O=C(c1cc(S(=O)(=O)N2CCOCC2)ccc1F)N1CCN(Cc2ccccc2)CC1	CYP2C19 inhib 75 (no result: F-actin modifier, E-sel TNF inh)
c1ccc(CCc2nn3c(-c4ccncc4)nnc3s2)cc1	CYP2C9 inh 54, CYP2C19 inhib 95
CC1=NN(C(=O)Cc2ccccc2)C(O)(c2cccnc2)C1 (configuration not stated)	none
Cc1ccc(NCc2nc3ccccc3n2CCOc2ccccc2)cc1	none (no result: CYP2C19 act, CYP2C9 inh, CYP2C9 activ, F-actin modifier, CYP2C19 inhib)
CCc1nnc(NC(=O)CSc2nnc(-c3ccco3)n2CC)s1	CYP2C9 inh 64.9
CCCOc1ccc(CSc2ncn[nH]2)cc1	none
Cc1ccc2c(c1)N(CCC(=O)NCCN1CCOCC1)C(=O)CO2	none
COc1ccc2[nH]c(=O)c(CN(Cc3ccccc3OC)Cc3nnnn3CC3CCCO3)cc2c1 (configuration not stated)	CYP2C19 inhib 70
CCOC(=O)CCCNC(=O)c1cncc(O)c1	none
S=C(NCc1ccccc1)NCC1COc2ccccc2O1 (configuration not stated)	CYP2C9 inh 81, CYP2C19 inhib 93
CCn1c(SCC(=O)OC2CCCCC2)nc2ccccc2c1=O	CYP2C9 inh 76.9, CYP2C19 inhib 86.6
CCn1c(Cc2ccccc2)nnc1SCC(=O)Nc1ccc(N)cc1	none (no result: E-sel TNF inh)
COC(=O)c1c(N)sc2c1CCN(c1ncc(C(F)(F)F)cc1Cl)C2	none (no result: E-sel TNF inh)
CCN1CCN(C(=O)CN2C(=O)c3cccc4cccc2c34)CC1	none (no result: CYP2C19 act, CYP2C9 inh, CYP2C9 activ, CYP2C19 inhib)
COc1cccc(C(=O)CSc2nnnn2C2CCCCC2)c1	CYP2C9 inh 68
Cc1nn(-c2ccccc2)c2c1C(c1ccncc1)C(C#N)=C(N)O2 (configuration not stated)	CYP2C9 inh 66, CYP2C19 inhib 59
O=C1c2ccccc2C(=O)N1CCCC(=O)N1CCCc2ccccc21	CYP2C19 inhib 83 (no result: F-actin modifier)
N#CC1(C#N)CC(C=O)=C(N)C1(C#N)CC(=O)c1ccc(F)cc1 (configuration not stated)	none
O=C(CN(C(=O)c1ccco1)c1cccc(F)c1)NCc1ccc(F)cc1	CYP2C19 inhib 78.4
CCCn1nc(NC(=O)c2ccncc2)c2cc3ccccc3nc21	CYP2C9 inh 95, CYP2C19 inhib 93
COc1ccccc1Cn1nnc2c(=O)[nH]c(C3CCN(C(=O)c4ccc(C)cc4)CC3)nc21	CYP2C9 inh 65.6 (no result: F-actin modifier)
COc1ccc(-n2nnnc2SCC(=O)Nc2ccccc2N2CCOCC2)cc1	none (no result: CYP2C19 act, CYP2C9 inh, CYP2C9 activ, F-actin modifier, CYP2C19 inhib)
O=C1C2C(C(=O)N1/N=C/c1cccc([N+](=O)[O-])c1)C1C=CC2C12CC2 (configuration not stated)	none (no result: CYP2C19 act, CYP2C9 inh, CYP2C9 activ, F-actin modifier, CYP2C19 inhib)
